# Screening data (PubChem)
# S-ASM inh: Inhibitors of Secretory Acid Sphingomyelinase (S-ASM): qHTS; Sphingomyelin phosphodiesterase (Homo sapiens), P17405; placental ASM, HMU-PC fluorogenic substrate, 60 min; 340,000 tested, 0.006% active; Potency, µM (top dose mostly 57.5 µM), without a hit: top-dose activity change, negative = inhibition, most hits filed as inhibitors; AID 504937, 2011; also: potency is read from the fitted curve at half-maximal effect
#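 qHTS format. ASM enzyme prepared from human placenta hydrolyses the fluorogenic substrate HMU-PC0 (9 uM final) over 60 min at 37 °C after a 10 min compound preincubation.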
# IL2 activator: qHTS of IL-2 Activators; IL-2 activation reporter assay, cell-based qHTS; stimulated with anti-CD3/CD4/CD28 beads; in transgenic mouse T cells; activation, % (series mostly up to about 46 µM); 360,000 tested, 0.065% active; AID 652025, 2013; in the data active = activation above about 50%; inconclusive = mostly about 30% to 49%; also: 0% is about no effect
#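 Screening format: compound pinned onto unstimulated transgenic mouse T cells, 60 min incubation, then anti-CD3/anti-CD4/anti-CD28 bead stimulation for 18 hours at 37 degrees C, followed by EGFP and DsRed detection.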
# PKM2 activator: qHTS Assay for Activators of Human Muscle isoform 2 Pyruvate Kinase | Pyruvate kinase PKM (Homo sapiens), P14618 | purified PKM2, Kinase-Glo ATP luminescence, activation; response scale: 0% is enzyme alone, no compound | Potency, µM (top dose mostly 57.5 µM), without a hit: at the highest dose activation, hits mostly activators | 260,000 tested, 0.34% active | AID 1631, 2009; also: potency is read from the fitted curve at half-maximal effect; % is scaled to controls: 0 for no effect and ±100 for the full control effect; nearly all actives have a fitted effect of over 55% in size
# Target sequence (P14618 whole entry, looked up, canonical isoform): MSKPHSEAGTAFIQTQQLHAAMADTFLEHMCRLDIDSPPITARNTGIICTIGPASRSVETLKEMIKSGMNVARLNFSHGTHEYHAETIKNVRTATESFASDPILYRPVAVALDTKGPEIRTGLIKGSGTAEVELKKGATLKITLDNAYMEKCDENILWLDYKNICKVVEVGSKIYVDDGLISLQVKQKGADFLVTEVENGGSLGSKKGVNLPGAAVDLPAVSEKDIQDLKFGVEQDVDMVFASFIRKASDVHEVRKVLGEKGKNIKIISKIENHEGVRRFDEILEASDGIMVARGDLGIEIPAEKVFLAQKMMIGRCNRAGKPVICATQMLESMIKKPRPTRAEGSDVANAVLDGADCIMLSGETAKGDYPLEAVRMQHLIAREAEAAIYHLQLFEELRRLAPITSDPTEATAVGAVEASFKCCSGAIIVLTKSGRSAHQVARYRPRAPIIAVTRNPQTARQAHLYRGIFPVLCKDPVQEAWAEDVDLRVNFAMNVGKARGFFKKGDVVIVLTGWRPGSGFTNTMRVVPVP
#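 ATP formation by purified human PK-M2, quantified via coupled luciferase luminescence after 1 h at room temperature with 0.1 mM ADP and 0.5 mM PEP final.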
# Starred values were filed as active, the others as inactive; i = inactive; ? = inconclusive; . = not tested or not shown; [ ] = dose if it differs, or a comment. The list is not random: actives were taken first. Their share in the collection is about 0.33%. Unless noted, calls follow the shape of the dose curve; as a rule, active = well fitted curve in the direction sought with a large enough effect; inconclusive = small, poorly fitted or top-dose-only effect, or another doubt; inactive = no such curve, though single readings can be large; an effect the other way counts as inactive or inconclusive.
SMILES,S-ASM inh,IL2 activator,PKM2 activator
O=C(CCS(=O)(=O)c1ccc(F)cc1)Nc1nnc(-c2cccs2)o1,.,-4.6,.
CC(C)(C)c1ccc(C(=O)c2c[nH]c(C(=O)O)c2)cc1,10.0%,-1.1,31.6µM*
O=C(COc1ccccc1)N1CCN(S(=O)(=O)c2ccc(Br)cc2)CC1,0.2%,-0.1,.
COc1ccc(F)cc1C(=O)C1CCCN(Cc2cccn2-c2cccnc2)C1 (centres undefined),1.4%,0.3,35.5µM*
Cn1c(SCC(=O)c2ccccc2F)nnc1C1CC1,0.3%,-2.7,31.6µM*
CCOC(=O)c1cc(CC)sc1N1C(=O)CC(Sc2ncccc2C(=O)O)C1=O (centres undefined),3.7%,-1.6,5.0%
O=S(=O)(c1ccccc1F)N1CCN(C(=S)NCc2ccccc2)CC1,-2.4%,7.1,?
COc1ccc(Cn2c3ccc(OC)cc3c3nc4ccccc4nc32)cc1,-2.4%,266.8*,8.6%
COc1cc(C2=NOC(C(=O)Nc3cc(C)on3)C2)cc(OC)c1OC (centres undefined),-1.6%,0.3,1.6%
O=C(CCCc1nc2ccccc2s1)N1CCN(c2ccccc2)CC1,-0.1%,-2.2,?
Cc1ccc(O)c(NC(=O)c2cc(-c3ccc(F)cc3)on2)c1,2.1%,-0.8,-8.0%
COC(=O)c1cn(C)c2ccc(S(=O)(=O)N3CCCC3)cc2c1=O,3.1%,-0.8,-0.1%
Cn1c(CSc2nnc(SCc3ccccc3)s2)nc2ccccc21,-2.2%,1.3,17.8µM*
Cc1cc(NC(=O)/C(C#N)=C/c2ccc(-c3ccc(SC(F)F)cc3)o2)n(-c2ccccc2)n1,-2.2%,100.4*,-14.0%
Cc1ccc(S(=O)(=O)NC(=NC2CCCCC2)c2ccccc2)cc1,-1.0%,-0.3,.
CCOC(=O)c1cc(CC)sc1N1C(=O)CC(Sc2ccccc2C(=O)O)C1=O (centres undefined),4.0%,-3.7,25.1µM*
Cc1ccccc1OCCNC(=O)c1ccc2ccccc2n1,-10.3%,0.4,-2.2%
CSc1ccc(S(=O)(=O)N2CCN(Cc3ccc4c(c3)OCO4)CC2)cc1,0.3%,0.8,7.94µM*
NCCCSC1=NCCCN1,1.1%,-1.5,-1.6%
CCCn1c2ccccc2c2cnn(CC(=O)NCCCN3CCCCC3)c(=O)c21,1.6%,1.8,.
Cc1ccc(S(=O)(=O)N2CCCN(S(=O)(=O)c3ccc(C)c(C)c3)CC2)cc1C,0.3%,-0.5,2.24µM*
CC(CC(=O)NC1CCCCC1)S(=O)(=O)c1ccc2c(c1)CCN2C(=O)C1CC1 (centres undefined),2.7%,0.8,.
O=S(=O)(c1ccc(-c2cc(C(F)(F)F)on2)s1)N1CCCC1,-5.1%,-2.0,-9.2%
COc1ccc(S(=O)(=O)N2CCN(C(=O)NCc3ccc(C)cc3)CC2)cc1,0.0%,-1.9,7.08µM*
COc1cc(OC)c(OC)cc1/C=C1/Cc2ccccc2C1=O,40.0%,126.2*,.
SMILES,S-ASM inh,IL2 activator,PKM2 activator
O=C1C(=NO)C(c2ccccc2)Oc2ccccc21 (centres undefined),11.9%,1.2,.
CC(C)(C)NC(=O)C(c1ccncc1)N(Cc1ccc(F)cc1)C(=O)c1ccc(-c2ccccc2)[nH]1 (centres undefined),-16.1%,1.5,28.2µM*
Cn1ncc(C#N)c1/N=C/N1CCCCCC1,4.7%,2.4,-1.2%
Cn1cnnc1SCC(=O)N1N=C2/C(=C/c3ccco3)CCCC2C1c1ccco1 (centres undefined),-1.5%,0.2,28.2µM*
Cc1ccc2cc(CN(CC3CCCO3)S(=O)(=O)c3cccc4nsnc34)c(=O)[nH]c2c1 (centres undefined),-4.4%,-3.9,-1.6%
Cc1cccn(Cc2c(F)cccc2Cl)c1=O,2.7%,7.0,31.6µM*
Nc1cc(=O)[nH]c(=S)n1-c1ccccc1,0.9%,0.6,0.4%
COc1cccc(CNC(=O)N2CCN(S(=O)(=O)c3ccc(C)cc3)CC2)c1,-0.3%,-0.9,11.2µM*
NC(=O)COc1ccccc1/C=C1/SC(=O)N(CC(=O)N2CCc3ccccc3C2)C1=O,-4.5%,0.1,20µM*
O=C(Nc1cccc(C(F)(F)F)c1)c1ccc(Cn2cc(Br)cn2)o1,-7.2%,-1.0,15.4%
N#CCc1c(C#N)c(N)nc(N2CCN(S(=O)(=O)c3ccccc3)CC2)c1C#N,7.7%,1.1,?
Cc1ccccc1C(=O)NC(=S)NC1CCSC1=O (centres undefined),0.0%,0.9,4.0%
COc1ccc(S(=O)(=O)N2CCN(C(=O)COc3ccc4c(C)cc(=O)oc4c3)CC2)cc1,47.6%,-5.0,14.1µM*
COc1ccccc1CNC(=O)N1CCN(S(=O)(=O)c2ccc(C)cc2)CC1,1.2%,1.1,?
O=C(/C=N/O)NCc1cccnc1,-1.8%,-1.5,4.2%
CCCN1C(=O)S/C(=C\c2ccc(N3CCOCC3)cc2C)C1=O,.,.,-5.9%
CC(=O)c1ccc(NC(=O)/C(=C\c2ccco2)NC(=O)c2ccco2)cc1,-0.6%,0.5,8.0%
Cc1ccc(N2CCN(S(=O)(=O)N(C)C)CC2)cc1C,-1.0%,-3.6,10.3%
Nc1[nH]c(C(=O)c2ccccc2)c(-c2ccc(Cl)cc2Cl)c1C(=O)NCCc1c[nH]c2ccccc12,.,0.6,.
Nc1ccc(S(=O)(=O)c2cccc(N)c2)cc1,1.3%,0.4,26.2%
N#Cc1ccc(OCC(O)CN2CCN(C(c3ccccc3)c3ccccc3)CC2)cc1 (centres undefined),-0.8%,0.1,2.8%
Cc1nc(C)c(-c2csc(Nc3ccc(S(N)(=O)=O)cc3)n2)s1,-0.3%,-0.1,-1.7%
COc1ccccc1C=C1CCc2ccccc2C1=O,.,-0.1,.
COC(=O)c1sc(NC(=S)NC(=O)c2cc(OC)c(OC)c(OC)c2)nc1C,-0.7%,-0.2,1.9%[11.5 µM]
O=c1oc2cc(O)ccc2cc1-c1nc2c(s1)CCc1ccccc1-2,i,50.3*,-6.8%
SMILES,S-ASM inh,IL2 activator,PKM2 activator
Cc1cc(N2CCN(S(=O)(=O)c3ccc4c(c3)OCCO4)CC2)n2ncnc2n1,6.3%,-1.1,25.1µM*
Cn1c(SCC(=O)Nc2ccc(Cl)cn2)nnc1C1CC1,-2.1%,-0.4,-0.4%
O=c1[nH]c2c(n(C3CCCCC3)c1=O)CCC2,12.0%,2.8,-1.6%
O=S(=O)(c1ccccc1)c1nc(-c2ccco2)oc1NCCN1CCOCC1,4.7%,1.8,9.7%
COC(=O)CN(c1ccc(C)cc1)S(=O)(=O)c1ccc2c(c1)n(C)c(=O)c(=O)n2C,0.2%,-2.8,15.8µM*
Brc1ccc2nc(CSc3ncn[nH]3)cn2c1,3.3%,-0.1,20µM*
COc1cccc2cc(-c3nnc(SCC(=O)NCCc4ccccc4)n3C)oc12,-0.5%,-2.8,-3.3%
CN(C)c1cc[n+](CC(=O)Nc2ccc([N+](=O)[O-])cc2Cl)cc1,-3.3%,-3.9,1.8%
CCCCn1nc2cc(C(=O)NCC34CC5CC(CC(C5)C3)C4)ccc2c1OC,29.7%,-0.4,0.0%
COc1ccc(S(=O)(=O)N2CCN(C(=S)NCCc3ccccc3)CC2)cc1,-3.2%,-3.1,0.3%
